Laboratory results as given in ChEMBL document CHEMBL3988442, “University of Dundee, Small-Polar-MMV Screening Library” (2021).
For some of these results: Results with a measured potency or affinity are listed apart.

What was measured:
Set-up in all cases: scale not given: direction of the effect not stated beside the values
[1] = target: Protein translocase subunit SecA (Escherichia coli (strain K12)) (UniProt P10408); test: Assay to Identify E. coli SecA ATPase Inhibitors; assay type: functional; conditions: 30 µM
[2] = target: T1, Ubiquitin-activating enzyme e1, putative (Leishmania donovani (strain BPK282A1)) (UniProt E9BSI1); test: Leishmania donovani Ubiquitin Activating Enzyme (LdE1); assay type: functional; conditions: 30 µM
T1 sequence (whole entry): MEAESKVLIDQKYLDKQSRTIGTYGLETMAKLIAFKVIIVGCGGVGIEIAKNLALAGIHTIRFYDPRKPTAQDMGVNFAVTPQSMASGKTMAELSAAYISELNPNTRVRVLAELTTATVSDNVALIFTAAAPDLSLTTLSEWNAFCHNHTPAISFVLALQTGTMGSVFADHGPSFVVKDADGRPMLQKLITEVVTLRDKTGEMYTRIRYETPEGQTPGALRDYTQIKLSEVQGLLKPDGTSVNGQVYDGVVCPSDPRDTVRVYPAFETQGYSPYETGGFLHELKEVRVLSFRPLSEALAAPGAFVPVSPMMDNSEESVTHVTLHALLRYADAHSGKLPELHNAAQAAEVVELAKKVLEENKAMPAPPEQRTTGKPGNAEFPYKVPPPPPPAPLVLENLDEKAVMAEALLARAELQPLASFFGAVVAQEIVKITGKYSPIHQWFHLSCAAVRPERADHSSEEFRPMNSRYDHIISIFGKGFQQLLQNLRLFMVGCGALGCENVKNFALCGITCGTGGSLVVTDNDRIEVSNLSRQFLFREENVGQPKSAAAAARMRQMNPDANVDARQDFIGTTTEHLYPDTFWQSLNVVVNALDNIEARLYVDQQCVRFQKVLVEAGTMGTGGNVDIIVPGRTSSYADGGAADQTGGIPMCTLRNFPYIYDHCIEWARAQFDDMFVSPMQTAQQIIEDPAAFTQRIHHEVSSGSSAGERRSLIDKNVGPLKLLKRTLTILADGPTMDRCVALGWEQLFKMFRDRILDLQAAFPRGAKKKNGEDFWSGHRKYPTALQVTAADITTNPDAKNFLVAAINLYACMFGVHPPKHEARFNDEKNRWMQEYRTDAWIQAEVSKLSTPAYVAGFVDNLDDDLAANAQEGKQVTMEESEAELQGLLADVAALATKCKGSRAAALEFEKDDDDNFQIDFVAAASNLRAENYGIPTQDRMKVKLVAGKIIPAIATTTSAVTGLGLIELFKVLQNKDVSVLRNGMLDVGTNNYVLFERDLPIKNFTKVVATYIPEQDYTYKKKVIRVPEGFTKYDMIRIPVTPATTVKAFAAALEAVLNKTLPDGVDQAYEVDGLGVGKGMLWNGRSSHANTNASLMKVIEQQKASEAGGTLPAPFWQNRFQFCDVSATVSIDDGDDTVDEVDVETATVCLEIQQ

[3] = target: AMP-activated protein kinase, AMPK (Homo sapiens) (UniProt P54646+O43741+P54619+Q9UGJ0+Q9Y478+Q13131+Q9UGI9); test: AMP-dependent Kinase enzyme assay. An in vitro enzyme assay that detects ADP turnover that is directly proportional to AMPK activity. This uses naive AMPK that is activated during the assay with MK-8722; assay type: functional; conditions: 30 µM
[4] = target: Sialic acid-binding Ig-like lectin 9 (Homo sapiens) (UniProt Q9Y336); test: Hs-Siglec9 ALPHAscreen SOP 20170721; conditions: 10 µM
[5] = test system: Trypanosoma cruzi; test: Trypanosoma cruzi phosphomannomutase and mannose-1-phosphate guanylyltransferase assay; assay type: functional; conditions: 10 µM
[6] = target: T2, Arginase-2, mitochondrial (Homo sapiens) (UniProt P78540); test: in vitro enzyme assay to detect the production of urea directly proportional to the activity of Arginase II; assay type: functional; conditions: 33.3 µM; further: in the data most compounds retested in dose-response had high values
T2 sequence (whole entry): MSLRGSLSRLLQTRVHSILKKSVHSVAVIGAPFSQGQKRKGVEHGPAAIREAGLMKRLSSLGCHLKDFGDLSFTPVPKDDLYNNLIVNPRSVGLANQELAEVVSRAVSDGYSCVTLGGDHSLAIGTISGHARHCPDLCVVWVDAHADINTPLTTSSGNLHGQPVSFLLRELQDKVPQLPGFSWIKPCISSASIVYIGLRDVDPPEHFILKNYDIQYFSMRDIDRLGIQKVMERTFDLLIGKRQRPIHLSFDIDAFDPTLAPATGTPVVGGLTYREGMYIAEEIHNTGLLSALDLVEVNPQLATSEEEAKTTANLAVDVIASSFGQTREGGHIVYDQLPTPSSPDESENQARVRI

[7] = target: T3, Proteasome subunit beta (Trypanosoma cruzi) (UniProt O96673); test: Trypanosoma cruzi proteasome chymotrypsin-like activity (TcProtChymo) assay.; further: in the data most compounds retested in dose-response had high values; assay type: functional; conditions: 9.37 µM
T3 sequence (whole entry): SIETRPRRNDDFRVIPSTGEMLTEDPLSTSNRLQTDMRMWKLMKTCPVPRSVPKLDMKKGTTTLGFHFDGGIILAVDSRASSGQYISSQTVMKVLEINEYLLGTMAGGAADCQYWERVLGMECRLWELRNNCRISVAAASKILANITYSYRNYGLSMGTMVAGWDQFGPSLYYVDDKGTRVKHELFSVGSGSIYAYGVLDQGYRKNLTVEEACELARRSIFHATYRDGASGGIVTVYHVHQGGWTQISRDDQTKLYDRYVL

[8] = species: Homo sapiens; test: To identify inhibition of the IFN signalling (Jak-Stat) pathway via expression of an eGFP reporter gene under the control of an IFN-stimulated response element (ISRE) containing MxA promoter.; assay type: functional; conditions: 30 µM
[9] = target: T4, Tyrosyl-tRNA synthetase, putative (Trypanosoma cruzi (strain CL Brener)) (UniProt Q4DSP6); test: Trypanosoma cruzi tyrosyl tRNA synthetase (TcYRS) _High Tyrosine SOP; assay type: functional; conditions: 30 µM; further: in the data most compounds retested in dose-response had high values
T4 sequence (whole entry): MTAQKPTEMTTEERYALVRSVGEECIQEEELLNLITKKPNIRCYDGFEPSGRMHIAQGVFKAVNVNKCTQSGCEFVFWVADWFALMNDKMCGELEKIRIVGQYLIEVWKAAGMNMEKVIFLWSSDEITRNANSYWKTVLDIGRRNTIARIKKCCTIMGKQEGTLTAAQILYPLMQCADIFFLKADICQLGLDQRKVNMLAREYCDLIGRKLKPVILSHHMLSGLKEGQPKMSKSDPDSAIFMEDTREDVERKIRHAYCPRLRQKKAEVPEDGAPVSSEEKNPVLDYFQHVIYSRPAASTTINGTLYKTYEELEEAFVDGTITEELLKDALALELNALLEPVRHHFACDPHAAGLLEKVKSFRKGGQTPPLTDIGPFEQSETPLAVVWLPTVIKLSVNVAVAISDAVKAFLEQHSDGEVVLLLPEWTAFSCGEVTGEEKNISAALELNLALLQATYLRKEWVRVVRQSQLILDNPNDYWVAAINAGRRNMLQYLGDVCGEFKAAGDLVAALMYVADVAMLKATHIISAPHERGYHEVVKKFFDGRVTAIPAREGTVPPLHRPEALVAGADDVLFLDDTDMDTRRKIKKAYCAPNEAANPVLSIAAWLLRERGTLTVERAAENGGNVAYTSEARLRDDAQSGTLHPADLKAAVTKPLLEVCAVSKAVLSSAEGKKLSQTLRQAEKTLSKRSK

[10] = target: T4, Tyrosyl-tRNA synthetase, putative (Trypanosoma cruzi (strain CL Brener)); test: Trypanosoma cruzi tyrosyl tRNA synthetase (TcYRS) SOP; assay type: functional; conditions: 30 µM
[11] = target: Chromo domain-containing protein 1 (Saccharomyces cerevisiae (strain ATCC 204508 / S288c) (Baker's yeast)) (UniProt P32657); test: ScCHD-1 Enzyme Inhibition Assay; assay type: functional; conditions: 30 µM; further: in the data most compounds retested in dose-response had high values
Chromo domain-containing protein 1 (Saccharomyces cerevisiae (strain ATCC 204508 / S288c) (Baker's yeast)), sequence (P32657 whole entry, the tested form may be a part): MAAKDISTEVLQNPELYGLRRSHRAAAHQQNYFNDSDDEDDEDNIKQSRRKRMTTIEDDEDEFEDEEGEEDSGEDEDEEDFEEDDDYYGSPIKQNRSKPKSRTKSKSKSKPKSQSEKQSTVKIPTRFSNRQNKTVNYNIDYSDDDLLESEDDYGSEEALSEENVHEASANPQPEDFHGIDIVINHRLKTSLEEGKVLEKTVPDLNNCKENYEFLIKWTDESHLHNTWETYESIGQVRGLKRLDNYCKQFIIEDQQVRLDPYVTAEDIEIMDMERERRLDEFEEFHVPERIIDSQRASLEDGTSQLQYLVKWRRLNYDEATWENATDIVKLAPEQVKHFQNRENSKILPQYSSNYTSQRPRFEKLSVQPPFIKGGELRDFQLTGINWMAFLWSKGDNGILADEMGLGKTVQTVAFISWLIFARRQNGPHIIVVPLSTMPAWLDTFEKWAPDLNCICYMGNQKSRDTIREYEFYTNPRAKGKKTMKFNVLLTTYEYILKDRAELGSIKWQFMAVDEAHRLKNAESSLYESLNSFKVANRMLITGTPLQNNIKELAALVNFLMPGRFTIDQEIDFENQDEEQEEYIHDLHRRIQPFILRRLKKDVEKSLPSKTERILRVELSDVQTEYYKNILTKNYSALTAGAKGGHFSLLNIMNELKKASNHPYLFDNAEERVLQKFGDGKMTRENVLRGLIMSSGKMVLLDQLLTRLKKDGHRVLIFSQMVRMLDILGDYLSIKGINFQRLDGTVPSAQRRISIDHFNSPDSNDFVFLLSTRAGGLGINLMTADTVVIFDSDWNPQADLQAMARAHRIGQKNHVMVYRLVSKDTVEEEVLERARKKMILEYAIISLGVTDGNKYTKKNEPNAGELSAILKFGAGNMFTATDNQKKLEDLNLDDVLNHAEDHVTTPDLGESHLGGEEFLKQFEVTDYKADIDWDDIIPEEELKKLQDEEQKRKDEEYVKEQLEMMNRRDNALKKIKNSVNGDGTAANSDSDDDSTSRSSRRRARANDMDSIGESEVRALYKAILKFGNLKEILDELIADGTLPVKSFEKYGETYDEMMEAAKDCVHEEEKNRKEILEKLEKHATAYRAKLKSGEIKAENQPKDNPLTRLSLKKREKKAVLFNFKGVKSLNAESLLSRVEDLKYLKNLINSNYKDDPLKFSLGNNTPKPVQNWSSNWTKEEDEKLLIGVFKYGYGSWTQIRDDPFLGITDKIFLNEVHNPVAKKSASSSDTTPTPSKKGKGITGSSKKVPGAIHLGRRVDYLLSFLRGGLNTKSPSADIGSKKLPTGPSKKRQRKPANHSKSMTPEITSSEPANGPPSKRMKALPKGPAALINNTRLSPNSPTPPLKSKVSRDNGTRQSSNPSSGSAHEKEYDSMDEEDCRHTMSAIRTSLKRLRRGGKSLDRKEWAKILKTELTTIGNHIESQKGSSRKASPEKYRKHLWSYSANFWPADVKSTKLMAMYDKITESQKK

Protein translocase subunit SecA (Escherichia coli (strain K12)), sequence (P10408 whole entry): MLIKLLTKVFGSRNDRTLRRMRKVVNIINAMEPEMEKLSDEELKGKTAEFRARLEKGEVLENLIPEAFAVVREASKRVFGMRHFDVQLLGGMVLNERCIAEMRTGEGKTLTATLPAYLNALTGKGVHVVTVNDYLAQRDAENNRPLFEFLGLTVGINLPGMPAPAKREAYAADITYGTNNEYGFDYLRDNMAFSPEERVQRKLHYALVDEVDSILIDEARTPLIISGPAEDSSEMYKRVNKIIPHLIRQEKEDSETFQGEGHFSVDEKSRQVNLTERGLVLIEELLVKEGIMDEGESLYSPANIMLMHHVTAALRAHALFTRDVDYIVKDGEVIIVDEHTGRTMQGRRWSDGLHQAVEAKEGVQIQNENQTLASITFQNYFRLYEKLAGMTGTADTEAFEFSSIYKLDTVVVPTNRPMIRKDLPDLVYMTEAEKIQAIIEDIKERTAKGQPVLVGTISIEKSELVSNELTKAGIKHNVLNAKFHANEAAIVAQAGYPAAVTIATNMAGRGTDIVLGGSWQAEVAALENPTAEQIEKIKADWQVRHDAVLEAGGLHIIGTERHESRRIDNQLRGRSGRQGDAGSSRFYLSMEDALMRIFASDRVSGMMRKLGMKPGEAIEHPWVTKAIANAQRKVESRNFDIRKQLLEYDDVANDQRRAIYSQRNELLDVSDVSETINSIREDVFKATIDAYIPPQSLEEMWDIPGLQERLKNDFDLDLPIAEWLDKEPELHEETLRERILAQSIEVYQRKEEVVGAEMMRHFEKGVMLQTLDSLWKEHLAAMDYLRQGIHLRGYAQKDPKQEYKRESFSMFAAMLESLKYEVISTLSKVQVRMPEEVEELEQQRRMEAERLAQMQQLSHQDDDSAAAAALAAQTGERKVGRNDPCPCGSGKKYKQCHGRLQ
Sialic acid-binding Ig-like lectin 9 (Homo sapiens), sequence (Q9Y336 whole entry): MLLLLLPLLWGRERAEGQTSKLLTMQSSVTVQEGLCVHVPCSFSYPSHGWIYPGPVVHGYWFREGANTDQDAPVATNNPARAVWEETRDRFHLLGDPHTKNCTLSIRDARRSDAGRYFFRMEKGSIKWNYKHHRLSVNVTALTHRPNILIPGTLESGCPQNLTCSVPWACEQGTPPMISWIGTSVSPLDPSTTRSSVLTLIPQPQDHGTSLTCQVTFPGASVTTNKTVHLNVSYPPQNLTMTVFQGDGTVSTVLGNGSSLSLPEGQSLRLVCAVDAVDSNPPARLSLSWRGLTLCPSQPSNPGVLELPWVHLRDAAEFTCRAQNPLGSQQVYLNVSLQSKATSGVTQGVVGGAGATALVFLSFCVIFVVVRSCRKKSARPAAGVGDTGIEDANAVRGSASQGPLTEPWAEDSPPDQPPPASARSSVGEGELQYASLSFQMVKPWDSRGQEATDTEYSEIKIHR

Structure (SMILES)	Percent Effect [1] [%]	Percent Effect [2] [%]	Percent Effect [3] [%]	Percent Effect [4] [%]	Percent Effect [5] [%]	Percent Effect [6] [%]	Percent Effect [7] [%]	Percent Effect [8] [%]	Percent Effect [9] [%]	Percent Effect [10] [%]	Percent Effect [11] [%]
Cc1ccc(-c2noc(CN3CCOC(Cn4cncn4)C3)n2)cc1 (stereo unspecified)	-4.95	-5.41	0.576	2.63	2.14	-2.03	-1.79	8.27	2.97	-1.22	5.54
Cc1ccnc(OCC(=O)N2CCC(C(N)=O)CC2)n1	-3.87	21.9	0.564	12.6	1.37	5	11.4	7.23	6.45	15	-7.43
CCc1nc(CN(Cc2cccs2)CC2CCCO2)no1 (stereo unspecified)	-0.473	-11.4	2.16	0.0835	-0.308	2.37	4.29	10.4	-3.12	5.06	3.56
Cc1nccn1C1CCCN(C(=O)c2ccc3c(c2)NC(=O)CO3)C1 (stereo unspecified)	-3.38	2.7	-9.28	-2.15	4.43	-1.2	14.1	-3.11	6.4	16.1	-9.9
Cc1nc(C(C)(C)NC(=O)Nc2cccc(C#N)c2)no1	-4.07	5.48	3.16	8.84	8.81	-0.455	15.1	3.14	5.38	15	-4.58
CN(CCC#N)C(=O)CN1CCCC1c1ccsc1 (stereo unspecified)	-7.51	0	-7.58	1.78	-3.62	0.924	-1.26	11.9	-2.97	-1.22	7.91
Cn1cccc1C(=O)N1CCCN(CCCc2ccccc2)CC1	4.69	-11	-4.66	8.38	-2.38	-14.8	14.3	18.6	9.38	16.1	-3.52
CCN1CCC(NC(=O)CN2CCc3c(nc(C4CC4)n3C)C2)CC1	-2.61	-5.2	-9.14	13.3	0.374	6.76	-2.37	-16.3	1.94	0	-7.12
O=C(O)CCc1cc2n(n1)CCCN(C(=O)c1ccc3cc[nH]c3c1)C2	-2.97	16.2	-5.19	10.7	4.05	10.5	11.9	-2.64	7.94	17.1	-3.38
Cc1nn(C)c(C)c1C1COCCN1C(=O)Cc1cccc(F)c1 (stereo unspecified)	-0.171	13.7	-6.33	3.58	-3.13	-1.82	17.6	33.3	1.07	5	-4.69
Cc1nc(C)n(CC2CCCN2Cc2nc(C3CC3)no2)n1 (stereo unspecified)	-1.33	2.63	-3.31	-2.5	4.32	-3.83	1.34	-15.7	2.45	4.88	-4.84
